# Bioassay records: PubChem, Broad Institute
# p53 PUMA act – restores mutant p53 pathway signaling in SW480 cells; SW480 PUMA-promoter luciferase, p53 mutant reactivation; activation, % at 9.98 µM; hit rate 1.5% among 28,000; AID 624151; in the data active means activation above about 52%
# p53 mut binder – binders of human mutant p53. small molecule microarray binding, anti-GST fluorescence. calls only. hit rate 0.4% among 17,000;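 active means compounds whose four printed spots each glow above background more than chance allows, each with a p-value under 7%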
# Myc binder – c-Myc (human) binding; AID 624141; small molecule microarray, His-c-Myc binding, anti-His fluorescence; P01106; hit rate 1.5% among 17,000; calls only;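 active means spot fluorescence over background with P-value below 7% in all four replicate spots, showing protein binding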
# NFkB binder – NF-kappa-B p105 (human) binding | AID 624139 | P19838 | Small molecule microarray, anti-His fluorescence binding | calls only | hit rate 1.3% among 17,000;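 active means spot fluorescence over background significantly raised, with a chance value under 7% in all four replicate spots of the compound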;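 further: probe protein is his-tagged human p50 processed subunit at 1 µg/ml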
# Target sequence (P19838 1-433 limits assumed): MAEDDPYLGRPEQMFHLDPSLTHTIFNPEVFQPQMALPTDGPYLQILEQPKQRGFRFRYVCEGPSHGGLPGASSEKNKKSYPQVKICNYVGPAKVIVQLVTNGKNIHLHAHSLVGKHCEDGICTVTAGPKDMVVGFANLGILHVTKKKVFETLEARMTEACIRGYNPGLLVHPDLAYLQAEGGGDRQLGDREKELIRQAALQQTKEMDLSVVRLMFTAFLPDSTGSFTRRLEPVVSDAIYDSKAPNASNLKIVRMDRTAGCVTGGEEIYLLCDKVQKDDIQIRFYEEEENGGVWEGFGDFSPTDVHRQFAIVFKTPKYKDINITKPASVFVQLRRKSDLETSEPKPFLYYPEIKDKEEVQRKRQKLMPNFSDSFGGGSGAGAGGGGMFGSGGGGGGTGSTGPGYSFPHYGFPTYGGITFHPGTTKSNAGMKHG
# STAT3 binder – binders of human STAT3; hit rate 0.2% among 17,000; Small molecule microarray, His-STAT3 binding, anti-His fluorescence; AID 624138; calls only; P40763;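 active means compounds whose four printed spots each show fluorescence over background unusually high for their array block, chance value under 7%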
# Hits are given with their value; n = inactive; u = inconclusive; x = no result given; + = active, no number. Sampled rows, rich in hits. Any-hit rate of the full collection: about 2.6%.
SMILES,p53 PUMA act,p53 mut binder,Myc binder,NFkB binder,STAT3 binder
COc1ccc(S(=O)(=O)N(C)C[C@H]2Oc3ccc(NS(=O)(=O)c4cn(C)cn4)cc3CC(=O)N([C@H](C)CO)C[C@H]2C)cc1,n,n,n,n,n
C[C@@H]1CCCCO[C@@H](CN(C)C(=O)Nc2cccc3ccccc23)[C@H](C)CN([C@@H](C)CO)C(=O)c2cc(NC(=O)c3ccncc3)ccc2O1,n,n,+,+,n
OC(COc1ccc(Cl)cc1)CSc1ccccn1 (centres undefined),78,n,n,n,n
C[C@@H]1CN([C@@H](C)CO)C(=O)c2cc(NC(=O)Nc3ccc(C(F)(F)F)cc3)ccc2O[C@@H](C)CCCCO[C@@H]1CN(C)CC1CCCCC1,x,n,n,+,n
CCOC(=O)Cc1cc(=O)[nH]c(Nc2nc3ccccc3o2)n1,u,+,n,n,n
O=C(CSc1nnc(-c2ccccc2)o1)Nc1cccc(F)c1,78.0,x,x,x,x
Cn1nnnc1SCC(=O)Nc1ccc(C(=O)O)cc1,n,x,x,x,x
O=C(Cn1cc(CN2C(=O)COC[C@H]2c2ccccc2)nn1)Nc1nccs1,x,+,n,n,n
C[C@H]1CN([C@@H](C)CO)C(=O)Cc2cc(NC(=O)C3CCCCC3)ccc2O[C@H]1CN(C)Cc1ccc(C(F)(F)F)cc1,n,x,x,x,x
COc1cc(NC(=O)COc2ccccc2[N+](=O)[O-])ccc1NC(=O)c1cccs1,n,n,n,n,n
CSc1nc(N)nc(SCC(=O)Nc2ccc(Cl)cc2)c1C#N,n,x,x,x,x
O=C(NCc1ccccc1)[C@@]1(CCS(=O)(=O)c2ccccc2)N=C(c2ccc(OCCCO)cc2)O[C@H]1c1ccccc1,x,n,n,n,n
C[C@@H]1CCCCO[C@@H](CN(C)C(=O)Nc2cccc3ccccc23)[C@H](C)CN([C@H](C)CO)C(=O)c2cc(N(C)C)ccc2O1,n,n,+,+,n
Cc1[nH]c2ccccc2c1C(=O)CSc1nc2ccccc2o1,n,x,x,x,x
CCCC(NS(=O)(=O)c1ccc(C)cc1)C(=O)O (centres undefined),n,n,+,n,n
CC(=O)N(C)C[C@@H]1Oc2ncc(C#Cc3cccc(F)c3)cc2C(=O)N([C@H](C)CO)C[C@H]1C,n,x,x,x,x
C=CCOC(=O)[C@H]1[C@@H]2C(=O)O[C@@H](c3ccccc3)[C@@H](c3ccccc3)N2[C@@H](c2ccc(OCCOC(=O)[C@@H]3C[C@@H]4C(=O)NCC(=O)N4[C@@H]3c3ccc(O)cc3)cc2)[C@]12C(=O)Nc1ccccc12,x,n,n,+,n
Cc1c(C(=O)N(C)C2CCCCC2)sc2nc3ccc(N)cc3n12,n,n,+,n,n
Cc1ccc(NC(=O)COc2ccc(Cl)cc2Cl)c([N+](=O)[O-])c1,n,x,x,x,x
FC(F)(F)Oc1ccc(Nc2n[nH]c(=S)s2)cc1,75,x,x,x,x
COc1ccc(C)cc1NC(=O)CSc1nnnn1-c1ccccc1,n,x,x,x,x
O=C(CC1CCOCC1)Nc1ccc(I)cc1,62.6,x,x,x,x
CCn1c(SCC(=O)Nc2ccc(Cl)cc2)nnc1-c1ccco1,n,x,x,x,x
NCCCN(Cc1ccco1)C1CCCC1,n,n,+,n,n
O=C(CCCN1C(=O)c2cccc3cccc(c23)C1=O)N1CCN(c2ncccn2)CC1,n,x,x,x,x
SMILES,p53 PUMA act,p53 mut binder,Myc binder,NFkB binder,STAT3 binder
COc1ccc(-c2cc(=O)c3ccc(OC)cc3o2)cc1,65.9,n,n,n,n
CC1Oc2c3c(c4c(-c5ccccc5)cc(=O)oc4c2C(=O)C1C)OC(C)(C)C=C3 (centres undefined),n,n,n,+,n
COc1ccc(CN(C)C[C@H]2Oc3ccc(NS(=O)(=O)c4ccc(F)cc4)cc3CC(=O)N([C@@H](C)CO)C[C@H]2C)cc1,x,n,n,n,n
O=C1CCCN2N=C(SCC(=O)c3ccc(Cl)cc3)SC2=N1,n,x,x,x,x
CC(C)CC(NS(=O)(=O)c1cccc2nsnc12)C(=O)O (centres undefined),n,n,+,+,n
O=C(CSc1ccc(Cl)cc1)Nc1cccc(-c2nnc(-c3ccco3)o2)c1,122.5,x,x,x,x
CC(=O)OC1C(C)OC(OC2C(CO)OC(OC(=O)[C@]34CCC(C)(C)CC3C3=CCC5[C@@]6(C)CC[C@H](OC7OC(CO)C(OC8OC(CO)C(OC9OCC(O)C(O)C9O)C(O)C8O)C(O)C7O)[C@@](C)(CO)C6CC[C@@]5(C)[C@]3(C)CC4)C(OC3OC(C)C(O)C(O)C3O)C2O)C(O)C1O (some centres undefined),n,n,+,+,n
O=C(COc1ccccc1Cl)Nc1ccc2oc(-c3ccc(F)cc3Cl)nc2c1,n,x,x,x,x
C[C@@H]1CN([C@H](C)CO)C(=O)c2cc(C3=CCCC3)cnc2O[C@@H]1CN(C)Cc1ccccc1C(=O)O,n,x,x,x,x
COc1ccc(OC)c(NC(=O)c2ccc(CSc3nnc(C)s3)cc2)c1,62,n,n,n,n
O=C(COc1ccc(Cl)cc1)Nc1ccc(O)c(-c2nc3ccccc3o2)c1,n,n,n,n,n
COc1cc(/C=C/c2ccc(OC)cc2OC)cc(OC)c1,121,n,n,n,n
C[C@H](CCC(=O)NCC(=O)O)[C@H]1CC[C@H]2[C@@H]3[C@H](O)C[C@@H]4C[C@H](O)CC[C@]4(C)[C@H]3C[C@H](O)[C@]12C,n,n,n,n,n
C[C@@H]1CCCCO[C@H](CN(C)C(=O)Nc2ccc(C(F)(F)F)cc2)[C@@H](C)CN([C@H](C)CO)C(=O)c2cc(NS(C)(=O)=O)ccc2O1,n,n,n,n,n
Cc1cc(=O)oc2cc(NC(=S)NCCCN3CCCC3=O)ccc12,n,x,x,x,x
C[C@H]1CN([C@@H](C)CO)C(=O)Cc2cc(NS(=O)(=O)c3ccc(Cl)cc3)ccc2O[C@@H]1CN(C)CC1CCCCC1,n,+,+,+,n
Cc1ccc(CN2CCN(CCO)CC2)o1,n,n,n,n,n
Cc1cc(C)nc(SCc2nnnn2-c2ccccc2)n1,n,x,x,x,x
Cc1ccc(-c2cc(-c3c(C)nn(C)c(=O)c3N)[nH]n2)cc1,86,x,x,x,x
COc1ccccc1OCC(=O)Nc1ccc(C)cc1[N+](=O)[O-],118.6,x,x,x,x
O=C1N[C@@H](Cc2ccccc2)C(=O)N2[C@@H]1C[C@@H](C(=O)NCc1ccc(F)cc1)[C@H]2c1ccc(O)cc1,x,n,n,n,n
C[C@@H]1CCCCO[C@@H](CN(C)C(=O)Nc2ccccc2)[C@H](C)CN([C@H](C)CO)C(=O)c2cc(NC(=O)CCC(F)(F)F)ccc2O1,n,n,n,n,n
